Assay results taken from PubChem BioAssay (Tox21).
Records with an inconclusive call do not appear. Where a call stands in place of a potency, no number is given. Active and inactive are the calls of the source. Unless noted, calls come from the whole dose curve; as a rule, active = well fitted curve in the direction sought with a large enough effect in the repeat runs; inconclusive = weak or mixed curves; inactive = no such curve, though single readings can be large; an effect the other way counts as inactive or inconclusive.

Columns and labels:
[1] = target: Retinoic acid receptor RXR-alpha (Homo sapiens) (UniProt P19793); assay: qHTS assay to identify small molecule agonists of the RXR signaling pathway (AID 1159527; calls by dose curve; note: nearly all actives have a fitted effect of over 35% in size; note: potency is the fitted concentration of half-maximal effect)
In short: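 Compounds in DMSO were added to RXR-alpha-UAS-bla HEK 293T cells kept in 2% charcoal-stripped serum, and incubated 16 hr at 37 C with 5% CO2. Reporter signal came from a 2 hr B/G FRET substrate step.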

[2] = qHTS assay to identify small molecule agonists of the RXR signaling pathway - cell viability counter screen (AID 1159529);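 note: HEK 293T cells carrying an RXR-alpha UAS beta-lactamase reporter; series mostly up to about 77 µM; nearly all actives have a fitted effect of over 50% in size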
In short: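 Counter screen: CellTiter-Glo luminescence. Cells: RXR-alpha-UAS-bla HEK 293T. Medium: 2% charcoal-stripped FBS. Treatment: 16 h, 37 C. Reagent incubation: 30 min, RT.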

[3] = qHTS assay to identify small molecule antagonists of the retinoid acid receptor (RAR) signaling pathway - cell viability counter screen (AID 1159551); note: nearly all actives have a fitted effect of over 35% in size
In short: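 C3RL4 RARE-luciferase cells, 1,000/well, incubated overnight, then dosed with compound plus 1 uM retinol (final). After 6 hr at 37 C, viability read by CellTiter-Glo ATP luminescence following 30 min at room temperature.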

[4] = qHTS assay to identify small molecule antagonists of the retinoic acid receptor (RAR) signaling pathway (AID 1159552; note: nearly all actives have a fitted effect of over 50% in size)
In short: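 Antagonism of retinol-induced RARE reporter activity was measured in C3RL4 cells. Exposure to compounds and 1 uM final retinol lasted 6 hr at 37 C, with luminescence as endpoint.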

[5] = qHTS assay to identify small molecule agonists of the retinoic acid receptor (RAR) signaling pathway (AID 1159553); note: potency is the fitted concentration of half-maximal effect
In short: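 C3RL4 RARE-luciferase cells were seeded at 1,000/well and grown overnight at 37 C, then exposed to compounds for 6 hr at 37 C, 5% CO2. Luciferase reagent was added and luminescence was read after 30 min at room temperature.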

[6] = qHTS assay to identify small molecule antagonists of the estrogen related receptor (ERR) signaling pathway (AID 1224819;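 note: luminescence from an ERR-driven luciferase reporter measured with One-Glo reagent; series mostly up to about 46 µM; nearly all actives have a fitted effect of over 50% in size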)
In short: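 ERR reporter cell line (NTP) plated at 2,000 cells/well, settled 6 h at 37C/5% CO2, then exposed to LOPAC compounds for 18 h at 37C. One-Glo luciferase luminescence read after 30 min at room temperature.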

[7] = qHTS assay to identify small molecule agonists of the estrogen related receptor (ERR) signaling pathway (AID 1224820)
In short: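 Quantitative HTS of the LOPAC library used NTP ERR reporter cells treated 18 h at 37 C. Signal is luminescence after One-Glo addition and a 30 min room-temperature incubation.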

[8] = test system: estrogen-related receptor alpha (ERRalpha) with PGC-1alpha coactivator, human; assay: qHTS assay to identify small molecule antagonists of the estrogen related receptor signaling pathway with the pleiotropic PPARgamma coactivator (PGC) (AID 1224821; calls by dose curve;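 note: series mostly up to about 46 µM; lower luminescence signal means antagonism of PGC/ERR signalling; nearly all actives have a fitted effect of over 50% in size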)
In short: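 Quantitative HTS for antagonism: PGC/ERR cells received compounds after 6 h attachment and were incubated 18 h at 37 C, with luminescence (One-Glo) as the endpoint.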

Retinoic acid receptor RXR-alpha (Homo sapiens), sequence (P19793 whole entry, looked up): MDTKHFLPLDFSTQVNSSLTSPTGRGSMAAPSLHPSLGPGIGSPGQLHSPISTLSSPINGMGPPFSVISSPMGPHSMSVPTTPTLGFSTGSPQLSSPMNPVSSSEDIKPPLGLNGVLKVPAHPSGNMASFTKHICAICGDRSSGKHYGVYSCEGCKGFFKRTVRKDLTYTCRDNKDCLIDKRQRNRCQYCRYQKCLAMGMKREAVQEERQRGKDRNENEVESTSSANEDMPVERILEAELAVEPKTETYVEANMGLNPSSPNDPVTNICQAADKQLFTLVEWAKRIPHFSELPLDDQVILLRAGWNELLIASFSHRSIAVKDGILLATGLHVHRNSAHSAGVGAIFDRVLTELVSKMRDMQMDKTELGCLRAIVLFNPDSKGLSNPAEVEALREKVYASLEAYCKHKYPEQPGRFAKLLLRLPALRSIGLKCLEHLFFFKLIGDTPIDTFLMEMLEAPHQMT

SMILES | Potency [1] | outcome [2] | outcome [3] | outcome [4] | Potency [5] | outcome [6] | outcome [7] | outcome [8]
CCOc1cc([N+](=O)[O-])c(OCC)cc1N1CCOCC1 | inactive | inactive | inactive | inactive | inactive | – | – | –
Cc1cc(NC(=O)C2=C(O)c3ccccc3S(=O)(=O)N2C)no1 | inactive | inactive | inactive | inactive | inactive | – | – | –
CC(COC(C)(C)C)OCCCO (configuration not stated) | 11 µM (active) | inactive | inactive | inactive | inactive | – | – | –
COc1ccc2c(c1OC)C(=O)O[C@@H]2[C@H]1c2c(cc3c(c2OC)OCO3)CCN1C | inactive | inactive | inactive | inactive | – | inactive | inactive | inactive
CC(=O)OC(C)OC(=O)C(C)c1ccc(-c2ccccc2)c(F)c1 (configuration not stated) | inactive | inactive | inactive | inactive | inactive | – | – | –
C[C@@H]1O[C@@H](O[C@@H]2[C@@H](O)[C@H](OCCc3ccc(O)c(O)c3)O[C@H](CO[C@@H]3O[C@H](CO)[C@@H](O)[C@H](O)[C@H]3O)[C@H]2OC(=O)/C=C/c2ccc(O)c(O)c2)[C@H](O)[C@H](O)[C@H]1O | inactive | inactive | inactive | inactive | inactive | – | – | –
CCCCCCOc1ccccc1C(N)=O | inactive | inactive | inactive | inactive | 13.3 µM (active) | – | – | –
CC(C)=CCOC(=O)c1ccccc1 | inactive | inactive | inactive | inactive | inactive | – | – | –
CC(N)C(=O)OC(C)(C)Cc1ccc(Cl)cc1 (configuration not stated) | inactive | inactive | inactive | inactive | inactive | – | – | –
CCCCCCCCCCl | inactive | inactive | inactive | inactive | inactive | – | – | –
N[C@@H](CCC(=O)Nc1ccc([N+](=O)[O-])cc1)C(=O)O | inactive | inactive | inactive | inactive | inactive | – | – | –
